Results published in PubChem BioAssay (Tox21).
Results filed as inconclusive are left out. Activity calls are given as the source filed them. Unless noted, calls come from the whole dose curve; as a rule, active = well fitted curve in the direction sought with a large enough effect in the repeat runs; inconclusive = weak or mixed curves; inactive = no such curve, though single readings can be large; an effect the other way counts as inactive or inconclusive.

Key:
[1] = qHTS assay to identify small molecule antagonists of the estrogen receptor beta (ER-beta) signaling pathway - cell viability counter screen (AID 1259382);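 note: HEK293T cells carrying ER-beta-UAS-bla reporter stimulated with estradiol; series mostly up to about 92 µM; nearly all actives have a fitted effect of over 55% in size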
Outline: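 HEK293T ER-beta-UAS-bla, 2% charcoal-stripped FBS; compounds + 1nM E2 16 hr 37C; CellTiter-Glo luminescence, 30 min RT.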

[2] = qHTS assay to identify small molecule agonists or antagonists of the thyroid stimulating hormone receptor (TSHR) signaling pathway - wild type cell line counter screen (AID 1259384; calls by dose curve)
Outline: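 Wild-type HEK293 cells were plated 18 h at 37 C/5% CO2, pin-dosed with compound plus Ro20-1724 medium, held 30 min at room temperature, then given cAMP-d2 and anti-cAMP-cryptate; fluorescence was read after 1 h. Fifteen concentrations, triplicate.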

[3] = target: Thyrotropin receptor (Homo sapiens) (UniProt P16473); test: qHTS assay to identify small molecule antagonists of the thyroid stimulating hormone receptor (TSHR) signaling pathway (AID 1259385; calls by dose curve; note: nearly all actives have a fitted effect of over 20% in size)
Outline: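 TSHR-HEK293 cells were plated and held 18 h at 37C/5% CO2, then given compound plus Ro20-1724 and stimulated with TSH at 1.5 ng/mL final. After 30 min at room temperature, cAMP was detected with cAMP-d2/anti-cAMP-cryptate (1 h) by fluorescence.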

[4] = qHTS assay to identify small molecule agonists of the estrogen receptor alpha (ER-alpha) signaling pathway in the presence of an antagonist - cell viability counter screen (AID 1259386);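 note: series mostly up to about 92 µM; cells exposed to compounds for 22 h at 37 °C before the viability read; nearly all actives have a fitted effect of over 30% in size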
Outline: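 Steps: 5-day stripped-FBS culture; seed and incubate 24hr; add ICI-182,780 (10.0nM final); pin 15-point compound titration; incubate 22hr at 37C; add CellTiter-Fluor at 21hr; read fluorescence.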

[5] = target: Progesterone receptor (Homo sapiens) (UniProt P06401); test: qHTS assay to identify small molecule agonists of the progesterone receptor (PR) signaling pathway (AID 1346784; calls by dose curve; note: nearly all actives have a fitted effect of over 30% in size)
Outline: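 Compounds were tested for PR agonism in HEK 293T cells bearing a beta-lactamase gene under UAS control. Treatment lasted 16 hr at 37C; signal came from fluorescence of a FRET substrate.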

[6] = target: Progesterone receptor (Homo sapiens) (UniProt P06401); test: qHTS assay to identify small molecule antagonists of the progesterone receptor (PR) signaling pathway (AID 1346795; active = well fitted inhibition curve with a large enough effect in the signal ratio in the repeat runs, not every such curve was filed as active; the % refers to the signal ratio)
Outline: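 In HEK293T cells bearing the PR-UAS-bla reporter, compound effects on promegestone-driven (1 nM) beta-lactamase expression are assessed after 16 hr using a fluorescent FRET substrate incubated 2 hr at room temperature.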

[7] = qHTS assay to identify small molecule antagonists of the progesterone receptor (PR) signaling pathway - cell viability counter screen (AID 1346798); note: series mostly up to about 92 µM; nearly all actives have a fitted effect of over 50% in size
Outline: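 Following a 4 hr attachment, PR-UAS-bla HEK293T cells in charcoal-stripped FBS medium were exposed to compounds with R5020 for 16 hr; CellTiter-Glo was added and luminescence read after 30 min at room temperature.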

[8] = qHTS assay to identify small molecule agonists of the progesterone receptor (PR) signaling pathway - cell viability counter screen (AID 1346799; calls by dose curve; note: nearly all actives have a fitted effect of over 45% in size)
Outline: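 Here, 3,000 PR-UAS-bla HEK293T cells per well were treated with compounds for 16 hr after a 6 hr preincubation at 37C and 5% CO2; cell viability is the CellTiter-Glo luminescence signal.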

[9] = qHTS assay to identify small molecule antagonists of the TGF-beta/Smad signaling pathway - cell viability counter screen (AID 1346824); note: nearly all actives have a fitted effect of over 50% in size
Outline: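 SBE-bla HEK 293T cells were plated overnight at 37 C, then given compounds in DMSO plus TGF-beta1 (added as 0.25 ng/mL solution) for 5 hr. After the bla read, CellTiter-Glo was added to the same wells and luminescence read after 30 min at room temperature.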

[10] = qHTS assay to identify small molecule agonists of the TGF-beta/Smad signaling pathway (AID 1346859; active = well fitted activation curve with a large enough effect in the signal ratio in the repeat runs, not every such curve was filed as active; the % refers to the signal ratio; note: series mostly up to about 77 µM)
Outline: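 Each well held 4,000 SBE-bla HEK 293T cells incubated overnight before compound addition; 5 hr later the cleavable FRET substrate went on for 2 hr at room temperature, and fluorescence was read at two emissions.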

[11] = target: Thyrotropin-releasing hormone receptor (Homo sapiens) (UniProt P34981); test: qHTS assay to identify small molecule antagonists of the thyrotropin-releasing hormone receptor (TRHR) signaling pathway (AID 1346877; active = well fitted inhibition curve with a large enough effect in the repeat runs, not every such curve was filed as active; note: series mostly up to about 51 µM)
Outline: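 Human TRHR in HEK293 cells; inhibition of the intracellular calcium rise triggered by 1 nM TRH was followed by fluorescence over 3 min. Compounds were run at 15 concentrations, three replicates each.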

[12] = target: Thyrotropin-releasing hormone receptor (Homo sapiens) (UniProt P34981); test: qHTS assay to identify small molecule agonists of the thyrotropin-releasing hormone receptor (TRHR) signaling pathway (AID 1346891; calls by dose curve; note: series mostly up to about 58 µM)
Outline: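 Screening of agonists relied on calcium signalling in HEK293 cells expressing human TRHR: dye loading 2 h at 37 °C preceded compound addition and a 3-min fluorescence time course.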

[13] = Human pregnane X receptor (PXR) small molecule agonists, qHTS cell viability counter screen (AID 1346977); note: nearly all actives have a fitted effect of over 50% in size
Outline: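 Tox21 qHTS format; PXR-Luc HepG2, 2,000/well, charcoal-stripped FBS 5%. Cpd exposure 24hr. Read: CellTiter-Fluor fluorescence, multiplexed with luciferase.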

[14] = Caspase-3/7 induction in HepG2 cells by small molecules, qHTS assay (AID 1346978); note: nearly all actives have a fitted effect of over 15% in size
Outline: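 Wild-type HepG2 cells (2,000/well) were settled 5 h at 37 C, 5% CO2, then exposed to compounds in DMSO for 17 h. Caspase-3/7 activity was read by luminescence 30 min after adding Caspase-Glo 3/7 reagent at room temperature.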

[15] = Caspase-3/7 induction in CHO-K1 cells by small molecules, qHTS cell viability counter screen (AID 1346979); note: nearly all actives have a fitted effect of over 35% in size
Outline: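 CellTiter-Fluor viability check, qHTS format: wild-type CHO-K1, 16hr compound treatment, 1hr reagent incubation, fluorescence read.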

[16] = Caspase-3/7 induction in CHO-K1 cells by small molecules, qHTS assay (AID 1346980); note: nearly all actives have a fitted effect of over 15% in size
Outline: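 Wild-type cells were seeded at 1,500 per well and settled 5 hr at 37 C, 5% CO2, then exposed to DMSO-dissolved compounds for 17 hr. Caspase-Glo 3/7 reagent was added, and luminescence was read after 30min at room temperature.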

[17] = Caspase-3/7 induction in HepG2 cells by small molecules, qHTS cell viability counter screen (AID 1346981); note: series mostly up to about 92 µM; nearly all actives have a fitted effect of over 30% in size
Outline: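 The parent HepG2 line is plated at 2,000 cells per well and rested 5 hr before compound pinning from DMSO stocks. Following a 16-hr treatment at 37 C, a fluorogenic live-cell substrate (CellTiter-Fluor) reports viability after 1 hr.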

[18] = target: Nuclear receptor subfamily 1 group I member 2 (Homo sapiens) (UniProt O75469); test: Human pregnane X receptor (PXR) small molecule agonists, qHTS assay (AID 1346982); note: nearly all actives have a fitted effect of over 35% in size
Outline: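 After plating in 5% charcoal-stripped FBS and a 5 hr rest, PXR-Luc HepG2 cells received compounds in DMSO. Following 24 hr at 37 C, ONE-Glo was added and light output read.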

[19] = qHTS assay to identify small molecule agonists of the TGF-beta/Smad signaling pathway - cell viability counter screen (AID 1346829); note: top concentration of the series differs between compounds; nearly all actives have a fitted effect of over 45% in size
Outline: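 Tox21 qHTS format: SBE-bla HEK 293T cells treated with DMSO-dissolved compounds for 5 hr; CellTiter-Glo luminescence after 30 min at room temperature.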
% is set by controls: 0 for no effect and ±100 for the full control effect.

Thyrotropin-releasing hormone receptor (Homo sapiens), sequence (P34981 whole entry, looked up): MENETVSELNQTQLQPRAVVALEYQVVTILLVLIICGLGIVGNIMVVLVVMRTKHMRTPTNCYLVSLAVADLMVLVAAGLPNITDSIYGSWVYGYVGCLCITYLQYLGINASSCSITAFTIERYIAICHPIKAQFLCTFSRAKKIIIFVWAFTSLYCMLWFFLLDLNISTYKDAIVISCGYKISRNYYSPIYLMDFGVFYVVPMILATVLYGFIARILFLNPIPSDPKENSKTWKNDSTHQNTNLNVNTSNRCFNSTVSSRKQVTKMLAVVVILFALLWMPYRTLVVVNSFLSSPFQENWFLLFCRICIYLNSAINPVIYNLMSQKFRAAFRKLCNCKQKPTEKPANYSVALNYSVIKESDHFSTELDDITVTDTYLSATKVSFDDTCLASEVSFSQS
Thyrotropin receptor (Homo sapiens), sequence (P16473 whole entry, looked up): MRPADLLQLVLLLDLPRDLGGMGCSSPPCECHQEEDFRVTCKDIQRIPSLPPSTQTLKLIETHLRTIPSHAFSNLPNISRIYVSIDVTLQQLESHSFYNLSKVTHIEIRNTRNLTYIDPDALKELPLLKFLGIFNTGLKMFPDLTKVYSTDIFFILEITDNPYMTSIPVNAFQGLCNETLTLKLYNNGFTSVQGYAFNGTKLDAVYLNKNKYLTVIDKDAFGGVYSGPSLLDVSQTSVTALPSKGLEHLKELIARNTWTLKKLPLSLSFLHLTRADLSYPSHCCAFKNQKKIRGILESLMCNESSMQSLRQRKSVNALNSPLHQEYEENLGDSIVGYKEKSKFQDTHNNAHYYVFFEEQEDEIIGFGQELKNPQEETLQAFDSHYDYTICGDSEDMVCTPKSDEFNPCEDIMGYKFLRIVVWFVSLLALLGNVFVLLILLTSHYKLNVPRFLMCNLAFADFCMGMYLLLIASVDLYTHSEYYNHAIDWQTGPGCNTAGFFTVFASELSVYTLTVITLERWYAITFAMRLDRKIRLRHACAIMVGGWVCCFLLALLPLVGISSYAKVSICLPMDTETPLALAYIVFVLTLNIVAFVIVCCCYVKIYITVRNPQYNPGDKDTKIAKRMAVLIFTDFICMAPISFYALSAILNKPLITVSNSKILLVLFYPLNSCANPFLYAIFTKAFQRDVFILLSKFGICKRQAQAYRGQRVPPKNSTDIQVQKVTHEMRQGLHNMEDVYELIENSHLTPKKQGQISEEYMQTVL
Progesterone receptor (Homo sapiens), sequence (P06401 whole entry, looked up): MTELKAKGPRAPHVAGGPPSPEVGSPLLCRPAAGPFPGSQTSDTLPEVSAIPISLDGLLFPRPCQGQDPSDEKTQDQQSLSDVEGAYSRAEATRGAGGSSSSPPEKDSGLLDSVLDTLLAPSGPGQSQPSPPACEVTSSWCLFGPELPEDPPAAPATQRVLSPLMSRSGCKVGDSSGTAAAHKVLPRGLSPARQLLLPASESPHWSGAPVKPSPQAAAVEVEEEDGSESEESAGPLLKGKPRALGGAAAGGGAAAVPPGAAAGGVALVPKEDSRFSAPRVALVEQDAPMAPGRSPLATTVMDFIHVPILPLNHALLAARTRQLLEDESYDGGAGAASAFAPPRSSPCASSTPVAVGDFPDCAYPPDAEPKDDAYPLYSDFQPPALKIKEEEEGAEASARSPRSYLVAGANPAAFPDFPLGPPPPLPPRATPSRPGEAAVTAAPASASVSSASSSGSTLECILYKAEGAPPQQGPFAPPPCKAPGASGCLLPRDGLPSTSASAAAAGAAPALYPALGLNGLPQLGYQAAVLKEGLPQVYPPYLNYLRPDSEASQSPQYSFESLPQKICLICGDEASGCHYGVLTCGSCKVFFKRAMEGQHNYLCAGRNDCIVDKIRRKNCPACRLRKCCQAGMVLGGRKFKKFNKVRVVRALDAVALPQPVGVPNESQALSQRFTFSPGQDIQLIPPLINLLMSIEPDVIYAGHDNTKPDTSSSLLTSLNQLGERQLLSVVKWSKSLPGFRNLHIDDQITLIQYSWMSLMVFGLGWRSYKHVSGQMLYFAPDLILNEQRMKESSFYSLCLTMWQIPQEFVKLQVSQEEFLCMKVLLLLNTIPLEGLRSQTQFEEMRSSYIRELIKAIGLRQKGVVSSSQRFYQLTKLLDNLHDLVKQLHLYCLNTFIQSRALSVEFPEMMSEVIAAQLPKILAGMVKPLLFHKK
Nuclear receptor subfamily 1 group I member 2 (Homo sapiens), sequence (O75469 whole entry, looked up): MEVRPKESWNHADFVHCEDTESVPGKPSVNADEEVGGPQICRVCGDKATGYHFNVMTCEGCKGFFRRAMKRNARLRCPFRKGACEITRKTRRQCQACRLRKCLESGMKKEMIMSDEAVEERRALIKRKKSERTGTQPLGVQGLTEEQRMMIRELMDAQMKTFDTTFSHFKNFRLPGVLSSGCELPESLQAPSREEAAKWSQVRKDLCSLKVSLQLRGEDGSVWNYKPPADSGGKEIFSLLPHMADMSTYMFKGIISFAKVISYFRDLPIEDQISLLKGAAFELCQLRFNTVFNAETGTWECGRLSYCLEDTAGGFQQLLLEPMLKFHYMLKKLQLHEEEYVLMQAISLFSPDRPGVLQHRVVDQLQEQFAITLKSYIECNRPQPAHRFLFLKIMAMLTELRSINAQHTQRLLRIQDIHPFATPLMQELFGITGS

NC(Cc1c[nH]c2ccccc12)C(=O)O (stereo not given)
inactive: outcome [1] | outcome [2] | outcome [3] | Potency [4] | Potency [5] | Potency [6] | Potency [7] | Potency [8] | outcome [9] | outcome [10] | outcome [11] | outcome [12] | Potency [13] | outcome [14] | Potency [15] | outcome [16] | Potency [17] | Potency [18]

CCN1CN(CC)CN(CC)C1
inactive: outcome [1] | outcome [2] | outcome [3] | Potency [4] | Potency [5] | Potency [6] | Potency [8] | outcome [9] | outcome [19] | outcome [10] | outcome [11] | outcome [12] | Potency [13] | outcome [14] | Potency [15] | Potency [17]

BrC/C=C/CBr
inactive: activity change, negative = cytotoxicity [1] 3.59% [at 19 µM] | cAMP activity change [2] -5.59% [at 18.9 µM] | activity change, negative = inhibition [3] -1.56% [at 19 µM] | activity change, negative = cytotoxicity [4] 2.04% [at 19 µM] | activation [5] 1.6% [at 19 µM] | activity change, negative = inhibition [6] -3.92% [at 18.9 µM] | activity change, negative = cytotoxicity [8] 0% [at 19 µM] | viability change, negative = cytotoxic [9] 0.16% [at 15.8 µM] | activity change, negative = cytotoxicity [19] 11.2% [at 15.8 µM] | activation [10] 1.06% [at 15.8 µM] | activity, negative = inhibition [11] 0.461% [at 10.5 µM] | activation [12] 0.238% [at 11.8 µM] | activity change, negative = cytotoxicity [13] 5.06% [at 19 µM] | caspase activation [14] -0.853% [at 19 µM] | activity change, negative = cytotoxicity [15] 8.86% [at 19 µM] | activity change, negative = cytotoxicity [17] -3.88% [at 19 µM] | activation [18] -6.32% [at 19 µM]

F[Si-2](F)(F)(F)(F)F
inactive: outcome [1] | outcome [2] | outcome [3] | Potency [4] | Potency [5] | Potency [6] | Potency [7] | Potency [8] | outcome [9] | outcome [10] | outcome [11] | outcome [12] | Potency [13] | outcome [14] | Potency [15] | Potency [17]

SCCSCCS
inactive: outcome [1] | outcome [2] | outcome [3] | Potency [4] | Potency [5] | Potency [7] | Potency [8] | outcome [9] | outcome [19] | outcome [10] | outcome [11] | outcome [12] | Potency [13] | outcome [14] | Potency [15] | outcome [16] | Potency [17]

COC(=O)CCC(=O)O
inactive: outcome [1] | outcome [2] | outcome [3] | Potency [4] | Potency [5] | Potency [6] | Potency [7] | Potency [8] | outcome [9] | outcome [19] | outcome [10] | Potency [13] | outcome [14] | Potency [15] | outcome [16] | Potency [17] | Potency [18]

O=C(CN1CCN(Cc2ccc3c(c2)OCO3)CC1)N1c2ccccc2Sc2ccccc21
inactive: outcome [1] | outcome [2] | outcome [3] | Potency [4] | Potency [5] | Potency [6] | Potency [7] | Potency [8] | outcome [9] | outcome [19] | outcome [10] | outcome [11] | outcome [12] | Potency [15] | outcome [16] | Potency [17]

CCCCC/C=C/CC(=O)OC
inactive: outcome [1] | outcome [2] | outcome [3] | Potency [4] | Potency [5] | Potency [7] | Potency [8] | outcome [9] | outcome [19] | outcome [10] | Potency [15] | outcome [16] | Potency [17] | Potency [18]

Cc1ccccc1N1CCN(CCc2nnc3n2CCCC3)CC1
inactive: outcome [1] | outcome [2] | outcome [3] | Potency [4] | Potency [5] | Potency [6] | Potency [7] | outcome [9] | outcome [10] | outcome [11] | outcome [12] | Potency [13] | outcome [14] | Potency [15] | outcome [16] | Potency [17] | Potency [18]

C=CCOc1cc(Cl)ccc1C(=O)NCCN(CC)CC
inactive: outcome [1] | outcome [2] | outcome [3] | Potency [4] | Potency [5] | Potency [6] | Potency [7] | Potency [8] | outcome [9] | outcome [19] | outcome [10] | outcome [11] | outcome [12] | outcome [14] | Potency [15] | Potency [17] | Potency [18]

CCCCCC1Nc2cc(C(F)(F)F)c(S(N)(=O)=O)cc2S(=O)(=O)N1 (stereo not given)
inactive: outcome [1] | outcome [2] | outcome [3] | Potency [4] | Potency [5] | Potency [6] | Potency [7] | outcome [9] | outcome [10] | outcome [11] | outcome [12] | outcome [14] | Potency [15] | outcome [16] | Potency [17] | Potency [18]

CCC(C)(C)C1CCC(=O)CC1
inactive: outcome [1] | outcome [2] | outcome [3] | Potency [4] | Potency [5] | Potency [6] | Potency [7] | Potency [8] | outcome [9] | outcome [19] | outcome [10] | Potency [15] | Potency [17] | Potency [18]

C=C(C)C(=O)OC
inactive: outcome [1] | outcome [2] | outcome [3] | Potency [4] | Potency [5] | Potency [6] | Potency [7] | Potency [8] | outcome [9] | outcome [19] | outcome [10] | outcome [14] | Potency [15] | outcome [16] | Potency [17] | Potency [18]

O=C1NC2NC(=O)NC2N1 (stereo not given)
inactive: outcome [1] | outcome [2] | outcome [3] | Potency [4] | Potency [5] | Potency [6] | Potency [7] | Potency [8] | outcome [9] | outcome [10] | outcome [11] | outcome [12] | Potency [13] | outcome [14] | Potency [15] | outcome [16] | Potency [17]

CCCCC[Si](OCC)(OCC)OCC
inactive: outcome [1] | outcome [2] | outcome [3] | Potency [4] | Potency [5] | Potency [6] | outcome [9] | outcome [19] | outcome [10] | Potency [13] | outcome [14] | Potency [15] | outcome [16] | Potency [17] | Potency [18]

Nc1cc(C(=O)O)ccc1Cl
inactive: outcome [1] | outcome [2] | outcome [3] | Potency [4] | Potency [5] | Potency [6] | Potency [7] | Potency [8] | outcome [9] | outcome [10] | outcome [11] | outcome [12] | Potency [13] | outcome [14] | Potency [15] | outcome [16] | Potency [17]
